Data reported in PubChem BioAssay (NCATS).
Inconclusive results are not listed. Unmarked numbers belong to inactive results. Active and inactive are the calls of the source. Calls follow the shape of the dose curve; as a rule, active = well fitted inhibition curve with a large enough effect; inconclusive = small, poorly fitted or top-dose-only effect; inactive = flat fitted curve, though single readings scatter.

Columns and labels:
[1] = tested on: TAB113; assay: qHTS profiling for inhibitors of Plasmodium falciparum proliferation (AID 504749); also: potency is read from the fitted curve at half-maximal effect; details: P. falciparum in erythrocytes, SYBR Green DNA, 72 h; series mostly up to 28.7 µM
Method in brief: (§1)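 Readout was DNA-dye fluorescence from lysed cultures, ex 485/em 535 nm. Parasitized red cells had grown 72 h with compound; data scaled between 0.29 uM artemisinin and DMSO wells and corrected using vehicle-only plates.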

[2] = tested on: TAB165; assay: as above; details: P. falciparum in erythrocytes, SYBR Green DNA, 72 h; series mostly up to 28.7 µM
Method in brief: as §1

[3] = tested on: W2; assay: as above; details: P. falciparum in erythrocytes, SYBR Green DNA, 72 h; series mostly up to 28.7 µM
Method in brief: as §1

[4] = tested on: CRL-7250; assay: Cytotoxic Profiling of Annotated Libraries Using Quantitative High-Throughput Screening (AID 1296008); details: Five cell lines viability, CellTiter-Glo ATP luminescence, 48-72 h; max response: active compounds read low; also: potency is read from the fitted curve at half-maximal effect; as to max response: % is scaled to controls: 0 for no effect and ±100 for the full control effect
Method in brief: (§2)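 Cells exposed to compounds for 48 or 72 hr at 37 degrees Celsius. Viability read as ATP-coupled luminescence with CellTiter-Glo after 10 min at room temperature.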

[5] = tested on: HEK293; assay: as above; details: Five cell lines viability, CellTiter-Glo ATP luminescence, 48-72 h; max response: active compounds read low
Method in brief: as §2

[6] = tested on: HaCat; assay: as above; details: Five cell lines viability, CellTiter-Glo ATP luminescence, 48-72 h; max response: active compounds read low
Method in brief: as §2

[7] = tested on: KB-3-1; assay: as above; details: Five cell lines viability, CellTiter-Glo ATP luminescence, 48-72 h; max response: active compounds read low
Method in brief: as §2

[8] = tested on: NIH3T3; assay: as above; details: Five cell lines viability, CellTiter-Glo ATP luminescence, 48-72 h; max response: active compounds read low
Method in brief: as §2

[9] = tested on: HACAT; assay: qHTS assay to identify novel small-molecules to repurpose for Merkel cell carcinoma treatment (AID 1296009); details: MCC and control cell lines, CellTiter-Glo viability, 72 h; at 44.8 µM (top of the series) unless noted
Method in brief: (§3)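 Cells were incubated with compound for 72 hr at 37 degree celsius before CellTiter-Glo addition. Luminescence was normalized with no-cell wells as full cytotoxicity and DMSO as baseline.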

[10] = tested on: HEK293T; assay: as above; details: MCC and control cell lines, CellTiter-Glo viability, 72 h; at 44.8 µM (top of the series) unless noted
Method in brief: as §3
Also: nearly all actives have a fitted effect of over 60% in size.

OC1C(O)C(O)C(O)C(O)C1O (stereo not drawn)
Potency [1]: inactive
Potency [2]: inactive
Potency [3]: inactive
outcome [4]: inactive
max response [5]: 2.94%
max response [6]: 2.27%
max response [7]: -8.66%
max response [8]: -6.2%

CCCCC(CC)COC(=O)c1ccc(N(C)C)cc1 (stereo not drawn)
Potency [1]: inactive
Potency [2]: inactive
Potency [3]: inactive
outcome [4]: inactive
max response [5]: -4.34%
max response [6]: -11.9%
max response [7]: 0.633%
max response [8]: 4.63%

CCOC(=O)Nc1ccc2c(c1)N(C(=O)CCN1CCOCC1)c1ccccc1S2
Potency [1]: inactive
Potency [2]: inactive
Potency [3]: inactive
max response [4]: -6.24%
max response [5]: -28.3%
max response [6]: -10.7%
max response [7]: 0.404%
max response [8]: -4.09%

CC1=C(C(=O)O)N2C(=O)[C@@H](NC(=O)[C@H](N)c3ccccc3)[C@H]2SC1
Potency [1]: inactive
Potency [2]: inactive
Potency [3]: inactive
max response [4]: -2.3%
max response [5]: -2.48%
max response [6]: 2.08%
max response [7]: 11.5%
max response [8]: 1.34%

C=CCN1CCc2nc(N)sc2CC1
Potency [1]: inactive
Potency [2]: inactive
Potency [3]: inactive
max response [4]: -5.69%
max response [5]: 0.777%
max response [6]: -12.6%
max response [7]: 3.04%
max response [8]: 2.55%

CC(=O)NC(=O)c1ccccc1O
Potency [1]: inactive
Potency [2]: inactive
Potency [3]: inactive
max response [4]: -3.82%
max response [5]: -1.84%
max response [6]: -6.77%
max response [7]: -3.04%
max response [8]: 0.511%

CC(C)Cn1cnc2c1c(=O)n(C)c(=O)n2C
Potency [1]: inactive
Potency [2]: inactive
Potency [3]: inactive
outcome [4]: inactive
max response [5]: -0.637%
max response [6]: -0.147%
max response [7]: -13.7%
max response [8]: 1.58%

NC(=S)N/N=C/c1cccnc1
Potency [1]: inactive
Potency [2]: inactive
max response [4]: -6.1%
max response [5]: -29.1%
max response [6]: 1.46%
max response [7]: 2.69%
max response [8]: 1.77%

Nc1ccc(C(=O)NCC(=O)O)cc1
Potency [1]: inactive
Potency [2]: inactive
Potency [3]: inactive
max response [4]: -1.17%
max response [5]: 0.145%
max response [6]: 0.603%
max response [7]: 28.3%
max response [8]: -6.17%

CC(C)Nc1cccnc1N1CCN(C(=O)c2cc3cc(NS(C)(=O)=O)ccc3[nH]2)CC1
Potency [1]: inactive
Potency [2]: inactive
Potency [3]: 9.53 µM (active)
outcome [4]: inactive
max response [5]: -14.8%
max response [6]: 0.0011%
max response [7]: -4.88%
max response [8]: -1.79%

Cc1cccc(C)c1NC(=O)c1ccccc1C(=O)O
Potency [1]: inactive
Potency [2]: inactive
Potency [3]: inactive
outcome [4]: inactive
max response [5]: 0.24%
max response [6]: 1.31%
max response [7]: -0.148%
max response [8]: -5.01%

Cc1nc(-c2ccc(Cl)cc2)oc1COC(C)(C)C(=O)O
Potency [1]: inactive
Potency [2]: inactive
Potency [3]: inactive
outcome [4]: inactive
max response [5]: 4.06%
max response [6]: 3.89%
max response [7]: -5.49%
max response [8]: 1.1%

O=S(=O)(O)c1ccc(O)cc1
Potency [1]: inactive
Potency [2]: inactive
Potency [3]: inactive
max response [4]: -8.14%
max response [5]: 2.28%
max response [6]: -3.34%
max response [7]: -1.6%
max response [8]: 1.54%

CCOc1ccccc1C(N)=O
Potency [1]: inactive
Potency [2]: inactive
Potency [3]: inactive
outcome [4]: inactive
max response [5]: -2.36%
max response [6]: 1.44%
max response [7]: -15.7%
outcome [8]: inactive

Cc1c(-c2ccccc2)oc2c(C(=O)OCCN3CCCCC3)cccc2c1=O
Potency [1]: inactive
Potency [2]: inactive
Potency [3]: inactive
max response [4]: -1.78%
max response [5]: -20.2%
max response [6]: 3.56%
max response [7]: -3.83%
max response [8]: 3.38%

CNCCc1ccccn1
Potency [1]: inactive
Potency [2]: inactive
Potency [3]: inactive
outcome [4]: inactive
max response [5]: -1.02%
max response [6]: -8.27%
max response [7]: 5.51%
max response [8]: -2.69%

CCNC(=O)NCc1cccc(Cl)c1
Potency [1]: inactive
Potency [2]: inactive
Potency [3]: inactive
outcome [4]: inactive
max response [5]: 4.87%
max response [6]: -5.45%
max response [7]: 2.4%
max response [8]: 0.416%

FC1(F)C(F)(F)C(F)(F)C2(F)C(F)(F)C(F)(F)C(F)(F)C(F)(F)C2(F)C1(F)F (stereo not drawn)
Potency [1]: inactive
Potency [2]: inactive
Potency [3]: inactive
max response [4]: 4.26%
max response [5]: 3.06%
max response [6]: 0.333%
max response [7]: 4.98%
max response [8]: 1.4%

Nc1nc(-c2ccccc2)c(Br)c(=O)[nH]1
Potency [1]: inactive
Potency [2]: inactive
Potency [3]: inactive
max response [4]: -18.3%
max response [5]: -28.5%
max response [6]: -7.63%
max response [7]: 4.06%
max response [8]: -18.4%

CCc1oc2ccccc2c1C(=O)c1cc(I)c(O)c(I)c1
Potency [1]: inactive
Potency [2]: inactive
Potency [3]: inactive
max response [4]: -2.92%
max response [5]: -23.3%
max response [6]: -7.93%
max response [7]: -18.7%
max response [8]: -1.15%

Cn1c(=O)c2[nH]c(Br)nc2n(C)c1=O
Potency [1]: inactive
Potency [2]: inactive
Potency [3]: inactive
outcome [4]: inactive
max response [5]: -7.38%
max response [6]: -0.598%
max response [7]: -9.6%
max response [8]: -3.31%

CCCCCCCCOc1ccc(C(=O)c2ccccc2)c(O)c1
Potency [1]: inactive
Potency [2]: inactive
Potency [3]: inactive
max response [4]: -1.36%
max response [5]: -1.87%
max response [6]: -8.31%
max response [7]: 1.72%
max response [8]: -1.51%

C/C=C/C=N/NC(=O)c1ccncc1
Potency [1]: inactive
Potency [2]: inactive
Potency [3]: inactive
max response [4]: -0.246%
max response [5]: -6.37%
max response [6]: 0.247%
max response [7]: -15.9%
max response [8]: -0.451%

O=C(NCCc1c[nH]c2ccccc12)c1cccnc1
Potency [1]: inactive
Potency [2]: inactive
Potency [3]: inactive
max response [4]: 2.2%
max response [5]: -10.1%
max response [6]: -2.67%
max response [7]: -10.3%
max response [8]: 0.897%

C#C[C@]1(O)CC[C@H]2[C@@H]3CCc4cc(OC)ccc4[C@H]3CC[C@@]21C
Potency [1]: inactive
Potency [2]: inactive
Potency [3]: inactive
max response [4]: -13.3%
max response [5]: -6.93%
max response [6]: -21.7%
max response [7]: 0.369%
max response [8]: -5.18%

O=C(O)c1ccc(S(=O)(=O)N(Cl)Cl)cc1
Potency [1]: inactive
Potency [2]: inactive
Potency [3]: inactive
max response [4]: 3.6%
max response [5]: 3.96%
max response [6]: -0.853%
max response [7]: -9.69%
max response [8]: -3.94%

O=C(O)CCC(=O)Nc1ccc(S(=O)(=O)Nc2nccs2)cc1
Potency [1]: inactive
Potency [2]: inactive
Potency [3]: inactive
max response [4]: -7.17%
max response [5]: -13.9%
max response [6]: -28.4%
max response [7]: 14.8%
max response [8]: -7.15%

CCOc1ccc(NC(C)=O)cc1
Potency [1]: inactive
Potency [2]: inactive
Potency [3]: inactive
max response [4]: -21.4%
max response [5]: -5.15%
max response [6]: -1.35%
max response [7]: 8.88%
max response [8]: -7.54%

CCCCCCCCCCCCCCCC(=O)O
Potency [1]: inactive
Potency [2]: inactive
Potency [3]: inactive
max response [4]: -4.95%
max response [5]: -5.26%
max response [6]: -1.81%
max response [7]: 2.75%
max response [8]: 4.34%

OCc1ccccn1
Potency [1]: inactive
Potency [2]: inactive
Potency [3]: inactive
max response [4]: -1.84%
max response [5]: -1.39%
outcome [6]: inactive
max response [8]: -14.5%
outcome [9]: inactive

CCCCc1cc2ccccc2c(OCCN(C)C)n1
Potency [1]: inactive
Potency [2]: inactive
max response [4]: -9.77%
Potency [5]: 18.8 µM (active)
outcome [6]: inactive
max response [8]: -15.9%
outcome [9]: inactive

CC(=O)O[C@H]1C[C@@H]2CC[C@@H]3[C@H](CC[C@@]4(C)[C@H]3C[C@H]([N+]3(C)CCCCC3)[C@@H]4OC(C)=O)[C@@]2(C)C[C@@H]1N1CCCCC1
Potency [1]: inactive
Potency [3]: 12 µM (active)
max response [4]: -0.866%
max response [5]: 1.01%
max response [6]: 3.88%
max response [7]: -0.262%
max response [8]: 3.84%

COc1ccc(CCN(C)CCCN2CCc3cc(OC)c(OC)cc3CC2=O)cc1OC
Potency [1]: inactive
Potency [2]: inactive
max response [4]: -0.711%
outcome [5]: inactive
max response [6]: -7.19%
max response [8]: 3.6%
outcome [10]: inactive

CC(C)(C)NCC(O)COc1cccc2c1C[C@H](O)[C@H](O)C2 (stereo partly drawn)
outcome [4]: inactive
max response [5]: -3.77%
outcome [6]: inactive
max response [8]: -4.22%
outcome [9]: inactive

CCC1NC(=O)c2cc(S(N)(=O)=O)c(Cl)cc2N1 (stereo not drawn)
max response [4]: -0.729%
max response [5]: -0.132%
max response [6]: -3.39%
max response [8]: 3.38%

O=C(O)CCc1nc2ccccc2[nH]1
Potency [2]: 7.94 µM (active)
max response [4]: -5.04%
max response [5]: -3.96%
max response [6]: -3%
max response [7]: -8.67%
max response [8]: -8.19%

COc1cc(C(=S)N2CCOCC2)ccc1O
Potency [2]: inactive
Potency [3]: inactive
max response [4]: -4.16%
max response [5]: -23.8%
max response [6]: -11.5%
max response [7]: 12.3%
max response [8]: -6.82%

C#C[C@]1(OC(C)=O)CC[C@H]2[C@@H]3CCC4=C/C(=N/O)CC[C@@H]4[C@H]3CC[C@@]21CC
Potency [1]: inactive
Potency [2]: inactive
max response [4]: -7.16%
Potency [5]: 13.3 µM (active)
max response [6]: 2.29%
max response [8]: 2.39%
